High-throughput results: PubChem BioAssay, Johns Hopkins Ion Channel Center
KCNQ2 block – blocks the rat KCNQ2 potassium channel; O88943; CHO-K1 KCNQ2, FluxOR thallium flux, 20 min; active compounds read low; B-score at 10 µM; 1.1% of 310,000 active; AID 2156;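 active = fluorescence ratio B-score at most minus 3 library SDs, with starting brightness B-score within 2 library SDs, cut at about -5.5 in these data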
Target sequence (O88943 whole entry, looked up): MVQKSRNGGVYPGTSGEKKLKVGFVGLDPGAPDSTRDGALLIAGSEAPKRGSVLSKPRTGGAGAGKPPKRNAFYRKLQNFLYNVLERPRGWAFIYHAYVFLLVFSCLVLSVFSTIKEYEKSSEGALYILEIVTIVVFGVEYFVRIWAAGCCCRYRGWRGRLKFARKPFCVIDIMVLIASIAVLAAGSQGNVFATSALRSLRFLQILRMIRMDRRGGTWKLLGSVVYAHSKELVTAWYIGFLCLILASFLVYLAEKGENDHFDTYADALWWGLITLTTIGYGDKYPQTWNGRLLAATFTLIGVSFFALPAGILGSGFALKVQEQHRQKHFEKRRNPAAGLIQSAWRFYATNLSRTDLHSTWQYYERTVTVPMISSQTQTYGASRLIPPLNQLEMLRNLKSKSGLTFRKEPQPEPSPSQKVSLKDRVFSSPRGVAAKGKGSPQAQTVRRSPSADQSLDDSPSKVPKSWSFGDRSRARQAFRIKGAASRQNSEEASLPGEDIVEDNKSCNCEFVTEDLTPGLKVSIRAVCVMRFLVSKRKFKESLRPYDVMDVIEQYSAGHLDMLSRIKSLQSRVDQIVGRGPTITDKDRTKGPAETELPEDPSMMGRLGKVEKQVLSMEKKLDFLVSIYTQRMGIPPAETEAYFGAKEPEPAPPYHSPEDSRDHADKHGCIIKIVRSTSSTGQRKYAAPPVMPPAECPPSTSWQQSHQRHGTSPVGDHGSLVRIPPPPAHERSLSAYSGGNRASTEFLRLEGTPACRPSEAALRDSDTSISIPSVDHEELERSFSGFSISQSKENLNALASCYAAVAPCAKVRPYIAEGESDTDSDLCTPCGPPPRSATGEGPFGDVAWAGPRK
KCNQ2 enhance – potentiators of rat KCNQ2 potassium channel. CHO-K1 KCNQ2, FluxOR thallium flux fluorescence; active compounds read high. 0.54% of 310,000 active. B-score at 10 µM. O88943;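 active = fluorescence ratio B-score at least 3 SD of library B-scores, with initial fluorescence B-score within 3 of them, cut at about 5.3 in these data; same plate scores as AID 2156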;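 also: B-score of peak minus minimum over baseline fluorescence ratio after K+ and Tl+ stimulus; positive B-score means potentiation of KCNQ2 with more thallium influx and brighter signal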
Starred values were filed as active, the others as inactive. A selection: hits, their analogues and other compounds. The true share with any hit is near 1.6%.

What do the screens show for `COc1ccc(NC(=O)CC2C(=O)N(Cc3ccccc3)C(=S)N2CCN2CCOCC2)cc1` (stereo not drawn)?
KCNQ2 block: inactive

What do the screens show for `O=C(O)c1ccc2c(c1)C(=O)N(c1cccc(S(=O)(=O)Nc3cccc(C(F)(F)F)c3)c1)C2=O`?
KCNQ2 block: inactive

What do the screens show for `N#C/C(=C/c1cn[nH]c1-c1ccc(Br)cc1)C(=O)O`?
KCNQ2 block: inactive

Results for Cc1scc(C(=O)N/N=C/c2ccc(Cl)s2)c1C ?
KCNQ2 block: inactive

Results for Cc1nc2scc(-c3ccccc3)c2c(=O)n1/N=C/c1ccco1 ?
KCNQ2 block: -6.4*; KCNQ2 enhance: -6.4

Results for COc1ccc(-c2cn3nc(SCC(=O)NCC4CCCO4)ccc3n2)cc1 (stereo not drawn) ?
KCNQ2 block: inactive

Results for Cc1cc(Cl)c(S(=O)(=O)N2CCN(c3ccc(F)cc3)CC2)cc1OCC(N)=O ?
KCNQ2 block: inactive; KCNQ2 enhance: 0.29

How did O=C1CCCC(O)=C1Sc1ccccc1C(=O)O do in these assays?
KCNQ2 block: inactive

How did Cn1c(=O)[nH]c(=O)c2c1nc([N+](=O)[O-])n2Cc1ccccc1 do in these assays?
KCNQ2 block: -6.2*; KCNQ2 enhance: -6.2

How did CCCCNc1c(-c2cccc(-c3ccc(OC)cc3)c2)nc2ccc(C)cn12 do in these assays?
KCNQ2 block: -6.1*; KCNQ2 enhance: -6.1

What do the screens show for `Cc1cccc(-n2c(O)c(C=NC3CCS(=O)(=O)C3)c3ccccc3c2=O)c1C` (stereo not drawn)?
KCNQ2 block: inactive

What do the screens show for `Cc1ccc(C)c(C(=O)COC(=O)Cn2c(C)csc2=O)c1`?
KCNQ2 block: inactive

What do the screens show for `CCOc1cc(N2CCOCC2)c(OCC)cc1NC(=O)CN1C(=O)NC(C)(C2CC2)C1=O` (stereo not drawn)?
KCNQ2 block: inactive

Results for CCCC(O)(c1ccc(OC)cc1)C(CN1CCOCC1)c1ccc(Cl)cc1 (stereo not drawn) ?
KCNQ2 block: inactive; KCNQ2 enhance: 5.2

What do the screens show for `CCc1ccc(OCC(=O)N2CCN=C2c2ccccc2)cc1`?
KCNQ2 block: inactive

How did CN(c1ccccc1)S(=O)(=O)c1cccc(Cl)c1Cl do in these assays?
KCNQ2 block: -5.6*; KCNQ2 enhance: -5.6

How did O=C(Nc1ccc(Cl)c([N+](=O)[O-])c1)ONC1=NCCCCC1 do in these assays?
KCNQ2 block: inactive

What do the screens show for `C#Cc1ccc([C@H]2C=C(C(=O)N3CCOCC3)O[C@@H](OCc3ccc(CO)cc3)C2)cc1`?
KCNQ2 block: inactive

How did O=C(C(Cc1ccccc1)n1cccc1)N1CCN(c2cccc(Cl)c2)CC1 (stereo not drawn) do in these assays?
KCNQ2 block: -5.8*; KCNQ2 enhance: -5.8

Results for Cc1ccc(S(=O)(=O)N2c3ccccc3OCC2c2ccccc2)cc1 (stereo not drawn) ?
KCNQ2 block: inactive

What do the screens show for `Cc1ccc(CS(=O)(=O)c2ncc(Cl)c(C(=O)Nc3ccc(OC(F)F)cc3)n2)cc1`?
KCNQ2 block: inactive; KCNQ2 enhance: 0.85

How did Cc1ccc2c(c1)cc(CN(Cc1ccco1)C(=O)N1CCOCC1)c1nnnn12 do in these assays?
KCNQ2 block: -8.8*; KCNQ2 enhance: -8.8

Results for CCN(CC(=O)Nc1c(F)cccc1F)C(=O)Cc1csc(-c2ccccc2)n1 ?
KCNQ2 block: inactive; KCNQ2 enhance: 1.9

Results for CCOC(=O)N1CCN(CCC(=O)c2ccc(OC)cc2)CC1 ?
KCNQ2 block: inactive

How did CCOC(=O)c1cccc(NC(=O)CSc2nncn2-c2ccccn2)c1 do in these assays?
KCNQ2 block: inactive; KCNQ2 enhance: 1.2

Results for O=C(NCCCN1CCOCC1)c1cc(-c2ccc(Br)cc2)nc2ccccc12 ?
KCNQ2 block: -6.8*; KCNQ2 enhance: -6.8

What do the screens show for `Cc1sc2nc(C(C)C)nc(SCC(=O)N3CCN(C(=O)c4ccco4)CC3)c2c1C`?
KCNQ2 block: inactive; KCNQ2 enhance: 13*

Results for O=C(NC(=S)Nc1ccc(CN2CCCCC2)cc1)c1cccc(OCc2ccccc2)c1 ?
KCNQ2 block: -6*; KCNQ2 enhance: -6

Results for O=C(NCc1nc2ccccc2[nH]1)C1=C[C@H](c2coc3ccccc3c2=O)C[C@H](OCc2ccc(CO)cc2)O1 ?
KCNQ2 block: inactive

How did COc1cccc(/C=N/NC(=O)CSc2ccccc2C)c1O do in these assays?
KCNQ2 block: inactive; KCNQ2 enhance: 9.4*

Results for O=[N+]([O-])CC(=Nc1ccc(F)cc1)N/N=C\c1oc(O)c2ccccc12 ?
KCNQ2 block: inactive

What do the screens show for `CCOc1ccc(/C(O)=C2/C(=O)C(=O)N(CCCN3CCOCC3)C2c2ccc(C)cc2)cc1C` (stereo not drawn)?
KCNQ2 block: inactive

Results for CN(C)/C=C(\C#N)S(=O)(=O)c1ccc(Cl)cc1 ?
KCNQ2 block: -6.8*; KCNQ2 enhance: -6.8

What do the screens show for `Cc1ccc(C)c(S(=O)(=O)Nc2ccccc2C(=O)Nc2ccccc2N2CCOCC2)c1`?
KCNQ2 block: -6*; KCNQ2 enhance: -6

How did [NH-]c1ncnc2c1N=C[N+]2=CC=CCO do in these assays?
KCNQ2 block: inactive; KCNQ2 enhance: 1.7

Results for COc1ccc(C[C@H]2CN3C(=NC[C@@H]3Cc3ccccc3)N2CCNC(=O)c2ccc(C)c(Br)c2)cc1 ?
KCNQ2 block: -5.8*; KCNQ2 enhance: -5.8

What do the screens show for `CCn1c(N2CCN(S(=O)(=O)c3ccccc3C(F)(F)F)CC2)nc2ccccc21`?
KCNQ2 block: inactive

Results for S=C1NC[C@H](c2ccccc2)N1CCCCC1CCCCC1 ?
KCNQ2 block: inactive; KCNQ2 enhance: 0.4

How did CC1CCCC(NC(=O)COC(=O)CN2C(=O)C3CCCCC3C2=O)C1C (stereo not drawn) do in these assays?
KCNQ2 block: inactive

How did CCN(Cc1ccccc1)S(=O)(=O)c1cc(C(=O)NC2CCCCCC2)ccc1OC do in these assays?
KCNQ2 block: -6.8*; KCNQ2 enhance: -6.8

Results for COc1cccc(CNC(=O)CCC2CCCN(C(=O)c3cc4ccccc4o3)C2)c1 (stereo not drawn) ?
KCNQ2 block: -6.4*; KCNQ2 enhance: -6.4

Results for Cc1ccc(C2=NN(S(=O)(=O)c3ccccc3)C(c3ccccc3O)C2)cc1 (stereo not drawn) ?
KCNQ2 block: inactive

Results for CC(=O)Nc1ccc(NC(=O)C2CC(=O)N(c3ccc(Cl)cc3)C2)cc1 (stereo not drawn) ?
KCNQ2 block: inactive

What do the screens show for `CCc1ccc(CN2CCCC(CCC(=O)N3CCN(c4ccccn4)CC3)C2)o1` (stereo not drawn)?
KCNQ2 block: inactive; KCNQ2 enhance: 0.28

Results for O=[N+]([O-])c1c(Nc2ccccn2)cc(Cl)c2nonc12 ?
KCNQ2 block: -11*; KCNQ2 enhance: -11

What do the screens show for `CCC(C(=O)OCC(=O)NC(=O)c1ccccc1)c1ccccc1` (stereo not drawn)?
KCNQ2 block: inactive

What do the screens show for `Cc1nc2sc3c(=O)[nH]nnc3c2c(C)c1Br`?
KCNQ2 block: inactive; KCNQ2 enhance: 1.1

How did O=C1CCc2cc(NS(=O)(=O)c3cc(F)ccc3F)cc3c2N1CC3 do in these assays?
KCNQ2 block: inactive

How did O=C(O)c1ccccc1NS(=O)(=O)c1cccc(-n2sc3ccccc3c2=O)c1 do in these assays?
KCNQ2 block: inactive; KCNQ2 enhance: 13*

Results for O=C(CSc1nnnn1-c1ccccc1)NC1CCCc2ccccc21 (stereo not drawn) ?
KCNQ2 block: inactive

How did COCCOc1cc(-n2cccc2)c(Cl)cc1Cl do in these assays?
KCNQ2 block: inactive

How did CCc1ccc2c(c1)c(N=NC1=NC(=O)CS1)c(O)n2C do in these assays?
KCNQ2 block: inactive; KCNQ2 enhance: 5.8*

Results for O=C(CCc1ccc(CCC(=O)c2cccs2)s1)c1cccs1 ?
KCNQ2 block: -6.8*; KCNQ2 enhance: -6.8
